The record followed here is PubChem BioAssay.

Active and inactive are the calls of the source.

Assay [1] has as its system Human papillomavirus type 1a protein E7 (residues 44-93). Put plainly: HPV1a E7 fragment binders on microarrays, primary screen, biochemical, small-molecule microarray, residues 44-93, 635 nm fluorescence (AID 1108).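 Further: E7 fragment applied at 1 µg/mL in TBST for 1 h at 4 C; score combines spot fluorescence with its signal to noise ratio.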 The following applies: small-molecule microarray binding, fluorescence 635 nm; higher = more signal.
The nature of assay [2]: modulators of HCV replicon luciferase signal, primary screen, HCV replication inhibitor project, Huh7 cells, luciferase reporter (AID 1109).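 Further: huh7 hepatoma cells harbouring a luciferase neomycin HCV replicon reporter; luciferase luminescence as measure of HCV replicon replication; test concentration not given here.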 The following applies: 48 h, higher = more signal.
The target of assay [3] is Left-right determination factor 2 (Homo sapiens) (UniProt O00292). Put plainly: LEFTY2 binders on small-molecule microarrays, primary screen, biochemical, small-molecule microarray, 635 nm fluorescence scan (AID 1110). The following applies: LEFTY2 binding, higher = more signal.
Sequence of Left-right determination factor 2 (Homo sapiens) (O00292 whole entry, looked up): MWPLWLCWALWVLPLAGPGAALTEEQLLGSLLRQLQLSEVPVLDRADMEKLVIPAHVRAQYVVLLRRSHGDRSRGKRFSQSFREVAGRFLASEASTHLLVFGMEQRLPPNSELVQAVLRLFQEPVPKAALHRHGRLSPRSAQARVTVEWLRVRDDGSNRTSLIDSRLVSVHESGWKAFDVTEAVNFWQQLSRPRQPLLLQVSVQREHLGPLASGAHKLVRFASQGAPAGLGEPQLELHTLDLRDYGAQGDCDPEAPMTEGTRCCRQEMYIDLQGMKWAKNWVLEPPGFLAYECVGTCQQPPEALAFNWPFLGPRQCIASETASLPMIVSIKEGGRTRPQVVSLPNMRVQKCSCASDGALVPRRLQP
The target of assay [4] is Calmodulin-1 (Homo sapiens) (UniProt P0DP23). Put plainly: CALM1 binders on microarrays, EGTA buffer, profiling panel, biochemical, small-molecule microarray, Cy5-labelled CALM1 (AID 1111).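 Further: labelled calmodulin applied in Tris saline Tween buffer holding calcium plus EGTA and DTT.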 The following applies: Cy5-CALM1 binding fluorescence, higher = more signal.
For assay [5] the target is unchanged. In words: calcium-bound CALM1 binders on microarrays, profiling panel, artefact control for SMM control-protein annotation, biochemical, small-molecule microarray, Cy5-labelled CALM1, plus calcium (AID 1112).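 Further: score merges spot fluorescence with signal to noise from triplicate slides.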 The following applies: Cy5-CALM1 binding fluorescence, higher = more signal.
A short description of assay [6]: small-molecule microarray binders of probe aWnt5a, primary screen, biochemical, biotinylated probe, 635/667 nm fluorescence (AID 1113).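 Further: score merges 667 nm fluorescence intensity with signal-to-noise per printed feature.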 The following applies: higher = more signal.
Assay [7] can be described thus: small-molecule microarray binders of probe aShh, primary screen, biochemical, biotinylated probe, 635/667 nm fluorescence (AID 1114).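 Further: probe is biotin-labelled aShh protein from a stem cell growth factor screen; measures binding of labelled protein to compounds printed on the slide; score merges feature fluorescence at 667 nm with signal-to-noise.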 The following applies: higher = more signal.
Assay [8] can be described thus: small-molecule microarray binders of probe aNog, primary screen, biochemical, biotinylated probe, 635/667 nm fluorescence (AID 1115).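 Further: probe is biotinylated aNog protein used at 0.15 µg/mL for 1 h at 4 C; z-score combines 667 nm fluorescence of each spot with its signal to noise.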 The following applies: higher = more signal.
Assay [9] deals with Torsin-1A-interacting protein 1 (Homo sapiens) (UniProt Q5JTV8). In words: LAP1 binders from COS7 cell lysate, primary screen, small-molecule microarray, 635/667 nm fluorescence (AID 1116). The following applies: COS7-hLAP1 lysate binding, 635 nm fluorescence, higher = more signal.
Sequence of Torsin-1A-interacting protein 1 (Homo sapiens) (Q5JTV8 whole entry, looked up): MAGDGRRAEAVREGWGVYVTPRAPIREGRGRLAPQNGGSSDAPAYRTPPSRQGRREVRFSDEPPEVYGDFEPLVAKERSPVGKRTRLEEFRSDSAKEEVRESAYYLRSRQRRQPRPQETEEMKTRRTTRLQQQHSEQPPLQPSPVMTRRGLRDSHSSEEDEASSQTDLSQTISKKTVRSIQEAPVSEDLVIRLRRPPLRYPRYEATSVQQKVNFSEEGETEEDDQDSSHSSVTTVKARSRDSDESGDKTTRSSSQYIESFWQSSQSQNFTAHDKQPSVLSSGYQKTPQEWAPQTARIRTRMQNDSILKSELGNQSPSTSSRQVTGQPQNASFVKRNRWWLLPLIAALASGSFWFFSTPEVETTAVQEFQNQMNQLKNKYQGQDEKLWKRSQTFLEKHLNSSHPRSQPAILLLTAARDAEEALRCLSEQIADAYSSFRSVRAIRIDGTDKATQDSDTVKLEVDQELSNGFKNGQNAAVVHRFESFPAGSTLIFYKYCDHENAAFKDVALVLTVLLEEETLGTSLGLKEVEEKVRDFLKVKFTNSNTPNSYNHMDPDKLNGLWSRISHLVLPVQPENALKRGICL
Assay [10] concerns the target Alpha-bungarotoxin (Bungarus multicinctus) (UniProt P60615). Put plainly: alpha-bungarotoxin binders on microarray, profiling panel, artefact control for SMM control protein annotation, biochemical, small-molecule microarray, Alexa647 label, 635/667 nm fluorescence (AID 1117). The following applies: alpha-BTX-A647 binding fluorescence, higher = more signal.
In assay [11] the target is Albumin (Bos taurus) (UniProt P02769). In words: bovine serum albumin binders on microarray, profiling panel, artefact control for SMM control protein annotation, biochemical, small-molecule microarray, Alexa647 label, 635/667 nm fluorescence (AID 1118).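 Further: score merges 667 nm emission intensity and signal-to-noise per printed compound spot.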 The following applies: BSA-A647 binding, fluorescence 635 nm, higher = more signal.
Sequence of Albumin (Bos taurus) (P02769 whole entry, looked up): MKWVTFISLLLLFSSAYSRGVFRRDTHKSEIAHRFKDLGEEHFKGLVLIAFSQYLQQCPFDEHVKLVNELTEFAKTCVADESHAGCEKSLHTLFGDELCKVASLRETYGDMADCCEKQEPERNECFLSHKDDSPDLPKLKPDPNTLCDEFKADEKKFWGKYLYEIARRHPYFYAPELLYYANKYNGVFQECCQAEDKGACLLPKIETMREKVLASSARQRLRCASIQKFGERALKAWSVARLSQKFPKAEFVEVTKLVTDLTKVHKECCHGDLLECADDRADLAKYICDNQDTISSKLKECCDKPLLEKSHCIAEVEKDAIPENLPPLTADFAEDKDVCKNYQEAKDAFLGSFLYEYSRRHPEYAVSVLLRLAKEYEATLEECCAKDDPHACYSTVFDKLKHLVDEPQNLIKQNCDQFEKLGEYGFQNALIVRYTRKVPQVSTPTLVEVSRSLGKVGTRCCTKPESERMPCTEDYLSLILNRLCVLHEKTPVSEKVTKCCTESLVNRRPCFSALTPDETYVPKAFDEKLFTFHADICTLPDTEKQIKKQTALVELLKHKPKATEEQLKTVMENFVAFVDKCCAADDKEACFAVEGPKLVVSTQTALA
The nature of assay [12]: small-molecule microarray binders of probe aXIP, primary screen, biochemical, NeuroSMM set, 635/667 nm fluorescence (AID 1119).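 Further: probe is the protein aXip251-270 applied at 1 µg/mL to compound-printed slides; binding of probe to printed compounds measured as 667 nm fluorescence plus signal to noise.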 The following applies: higher = more signal, called active from +8 up or from −8 down.
A short description of assay [13]: small-molecule binders of probe aNOTCH3, primary screen, biochemical, small-molecule microarray, 635/667 nm fluorescence (AID 1120).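 Further: probe is a biotin-tagged antibody raised against NOTCH3 rather than NOTCH3 protein; score merges spot fluorescence near 667 nm with spot signal to noise.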 The following applies: higher = more signal.
Assay [14] is described as follows: small-molecule binders of probe aNOTCH2, primary screen, biochemical, small-molecule microarray, 635/667 nm fluorescence (AID 1121).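 Further: score merges feature fluorescence read at 667 nm with its signal to noise.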 The following applies: higher = more signal.
Assay [15] addresses Carbonic anhydrase 2 (Homo sapiens) (UniProt P00918). In words: CAII small-molecule binders, profiling panel, biochemical, small-molecule microarray, Alexa647-labelled CAII (AID 1122). The following applies: CAII-A647 binding fluorescence, higher = more signal.
Assay [16] in a line: COS7 lysate on small-molecule microarray, probe aHis, 635 nm (AID 1123).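 Further: z-score combines 667nm fluorescence intensity with signal-to-noise per printed compound spot.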 The following applies: COS7 cell lysate, fluorescence, higher = more signal.
Assay [17] is described as follows: compound binding in COS7 lysate, probe aLAP1, primary screen, cell lysate, small-molecule microarray (AID 1124).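 Further: lysate comes from COS7 cells expressing LAP1 and is applied at 0.3 µg/mL; score merges spot fluorescence near 667 nm with signal-to-noise over triplicate slides.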 The following applies: probe aLAP1, fluorescence, higher = more signal.
Assay [18] has as its system Sam68 (KHDRBS1). Put plainly: Sam68 small-molecule binders, primary screen, biochemical, small-molecule microarray, 635 nm fluorescence (AID 1125).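 Further: score merges 667 nm channel intensity with signal to noise over triplicate slides.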 The following applies: small-molecule microarray binding, higher = more signal.
The test system of assay [19] is Chordin-like protein 2 (CHRDL2). In words: CHRDL2 small-molecule binders, primary screen, biochemical, small-molecule microarray, 635 nm fluorescence (AID 1126).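 Further: printed compound slides probed with Chrdl2 protein at 4 µg/mL for 1 h at 4 C; score merges 667 nm emission intensity with signal to noise over three replicate slides.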 The following applies: small-molecule microarray binding, fluorescence 635 nm; higher = more signal.
In assay [20] the target is Concanavalin-A (Canavalia ensiformis) (UniProt P02866). In words: ConA small-molecule binders, primary screen, artefact control for SMM control protein annotation, biochemical, small-molecule microarray, Alexa647 label, 635 nm (AID 1127).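 Further: z combines 667 nm emission intensity with signal-to-noise across three replicate slides.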 The following applies: ConA-A647 binding fluorescence, higher = more signal.
Sequence of Concanavalin-A (Canavalia ensiformis) (P02866 whole entry, looked up): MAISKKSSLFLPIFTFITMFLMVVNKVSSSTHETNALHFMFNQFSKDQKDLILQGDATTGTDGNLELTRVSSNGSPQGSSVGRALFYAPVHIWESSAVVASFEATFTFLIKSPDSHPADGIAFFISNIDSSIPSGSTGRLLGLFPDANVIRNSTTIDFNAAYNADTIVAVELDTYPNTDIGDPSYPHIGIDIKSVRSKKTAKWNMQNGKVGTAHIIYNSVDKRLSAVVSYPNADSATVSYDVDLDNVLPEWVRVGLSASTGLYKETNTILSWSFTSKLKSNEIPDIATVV

Sequence of Alpha-bungarotoxin (Bungarus multicinctus) (P60615 whole entry, looked up): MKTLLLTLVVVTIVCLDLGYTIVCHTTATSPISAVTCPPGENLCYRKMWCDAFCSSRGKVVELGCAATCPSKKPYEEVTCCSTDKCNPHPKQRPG

Regarding `Cc1ccc(C2C3C(=O)CC4C(=O)N(c5ccccc5)C(=O)C4C3CN2S(=O)(=O)c2ccc(C)cc2)cc1` (stereo not given), the composite z-score in assay [1] was determined as 0.808; in [3], 0.0699; in assay [4] it was 1.33; in assay [5], 0.531; in assay [6] it was 0.374; in assay [7], 0.343. Also, the composite z-score was -0.308 in assay [8]; 1.66 in assay [9]; 0.644 in assay [10]; 0.684 in assay [11]; 0.469 in [13]; 0.603 in assay [14]. Besides, the composite z-score in assay [15] was 0.539; in [16] it was 2.17; in assay [17], 0.362; in assay [18] it was 1.17; in assay [19] it was -0.479; in assay [20], 0.671. In addition, in assay [2], the z-score is -0.418. The composite Z-score in assay [12] was -0.0384 (inactive).
As for `CC1CC/C=C\[C@H]2OC34C=CCN(Cn5nnc6ccccc65)C(=O)[C@H]3N(CCCCCO)C(=O)[C@@H]4C2C(=O)O1` (stereo not given in full), the composite z-score in assay [1] is -1.05; in [3] it was -1.54; in assay [4], -0.881; in assay [5] it was 0.0455; in assay [6] it was -0.197; in assay [7], -0.283. Also, the composite z-score in assay [8] is 0.558; in [9], -0.722; in [10], -1.3; in assay [11] it was -1.22; in [13], -0.236; in assay [14], -0.106. Also, the composite z-score in [15] was 0.548; in [16], 0.737; in [17] it was 0.434; in assay [18] it was 0.479; in [19], -1.75; in assay [20], -0.845. The same molecule returned a z-score in assay [2] of 0.814. Further, the composite Z-score in assay [12] is 0.19 (inactive).
With `OCCCC1=CC(C2CC2)N(Cc2cccc(OC(F)(F)F)c2)CC1` (stereo not given), the composite z-score in assay [1] is -0.928; in [3] it was -0.119; in assay [4], -0.968; in assay [5], 0.115; in assay [6] it was -0.178; in assay [7], -0.321. Besides, the composite z-score in [8] is -0.641; in assay [9] it was 1; in assay [10], -0.478; in assay [11], 0.485; in assay [13] it was -0.284; in [14], -0.177. Further, the composite z-score in [15] was 0.783; in [16], 0.421; in assay [17], 0.833; in assay [18] it was -0.441; in assay [19] it was -0.106; in assay [20], -0.807. Moreover, the z-score in assay [2] is -1.32. For the same molecule, the composite Z-score in assay [12] is 0.438 (inactive).
As for `C=C(CCCC)/C(=C/C[C@H](OC(C)=O)c1ccccc1OCCO)c1cnc2ccccc2c1`, the composite z-score is 0.984 in assay [1]; 0.0641 in assay [3]; -0.0602 in assay [4]; -0.796 in [5]; -0.0718 in [6]; -0.0709 in assay [7]. The composite z-score in assay [8] is -0.327; in assay [9], 0.469; in [10] it was 0.887; in [11] it was 0.553; in assay [13], -0.12; in [14], -0.173. For the same molecule, the composite z-score in [15] turned out to be 0.5; in assay [16] it was 0.376; in assay [17], 0.0282; in assay [18], 0.8; in assay [19], 0.77; in assay [20], 0.706. In addition, the z-score in assay [2] is -2.75. Moreover, the composite Z-score in assay [12] was 0.282 (inactive).
For `CC#CC(=O)Oc1ccc(Br)cc1C=CC(=O)OCC`, the composite z-score in assay [1] was 1.23; in assay [3] it was -0.034; in assay [4] it was -0.323; in assay [5], -0.465; in [6], -0.0154; in assay [7] it was 0.42. In addition, the composite z-score is 0.302 in [8]; 0.286 in assay [9]; 0.683 in [10]; -0.107 in assay [11]; 0.144 in [13]; -0.0529 in assay [14]. For the same molecule, the composite z-score in assay [15] was found to be 0.18; in assay [16] it was 0.942; in [17] it was 0.158; in assay [18], 0.582; in assay [19], 0.103; in assay [20], 0.269. In assay [2], this molecule returned a z-score of -2.4. Besides, in assay [12], the composite Z-score is 1.39 (inactive).
